Assay results from PubChem BioAssay (NCATS).
Inconclusive results are not listed. Calls of active or inactive are those of the source. Calls follow the shape of the dose curve; as a rule, active = well fitted curve in the direction sought with a large enough effect; inconclusive = small, poorly fitted or top-dose-only effect, or another doubt; inactive = no such curve, though single readings can be large; an effect the other way counts as inactive or inconclusive.

Assays:
[1] = biological target: Metallo-beta-lactamase type 2 (Klebsiella pneumoniae) (UniProt C7C422); test: qHTS to identify inhibitors of the New Delhi Metallo-beta-lactamase (NDM): assay validation screen against the NCATS LOPAC Collection (AID 1794843); conditions: NDM-1 enzyme, nitrocefin hydrolysis, absorbance 485 nm; series mostly up to 38.4 µM;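 also: nitrocefin turnover by NDM-1 measured as 485 nm absorbance at plateau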
Procedure, shortened: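 Nitrocefin hydrolysis (50 uM substrate stock) by NDM-1, 2 nM final, was followed by 485 nm absorbance after compound preincubation; buffer was 50 mM HEPES pH 7.0, 1 uM ZnSO4, 0.01% Tween20.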

[2] = biological target: Glutathione peroxidase 1 (Homo sapiens) (UniProt P07203); test: Primary qHTS Assay for Inhibitors of Recombinant Selenoprotein Glutathione Peroxidase 1 (GPX1) (AID 1845191); conditions: recombinant GPX1, GR-coupled NADPH fluorescence, 15 min; series mostly up to 48.8 µM; also: nearly all actives have a fitted effect of over 65% in size
Procedure, shortened: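 GPX1 10 nM, GR 100 nM, GSH 1 mM, NADPH 0.5 mM, CHP 0.5 mM (final). 30-min cpd preincubation, RT. Ex340/Em450 read t=0, t=15 min.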

[3] = biological target: Phospholipid hydroperoxide glutathione peroxidase GPX4 (Homo sapiens) (UniProt P36969); test: Primary qHTS Assay for Inhibitors of Recombinant Selenoprotein Glutathione Peroxidase 4 (GPX4) (AID 1845192); conditions: recombinant GPX4, GR-coupled NADPH fluorescence, 15 min; series mostly up to 50 µM; also: nearly all actives have a fitted effect of over 65% in size
Procedure, shortened: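 qHTS, GR-coupled: GPX4 200 nM + cpd 30 min RT → GSH 1 mM, NADPH 0.5 mM, GR 100 nM → CHP 0.5 mM start; fluor 340/450 at t0 and t15 min; no-enzyme wells as control.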

Measured: Potency

Chain of Glutathione peroxidase 1 (Homo sapiens) (P07203 whole entry, looked up): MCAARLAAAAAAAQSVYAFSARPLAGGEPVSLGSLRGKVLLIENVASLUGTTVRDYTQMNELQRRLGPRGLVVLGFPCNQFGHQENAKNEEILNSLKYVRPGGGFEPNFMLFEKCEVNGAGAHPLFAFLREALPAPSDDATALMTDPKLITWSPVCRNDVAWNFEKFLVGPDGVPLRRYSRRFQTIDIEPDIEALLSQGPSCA
Chain of Metallo-beta-lactamase type 2 (Klebsiella pneumoniae) (C7C422 whole entry, looked up): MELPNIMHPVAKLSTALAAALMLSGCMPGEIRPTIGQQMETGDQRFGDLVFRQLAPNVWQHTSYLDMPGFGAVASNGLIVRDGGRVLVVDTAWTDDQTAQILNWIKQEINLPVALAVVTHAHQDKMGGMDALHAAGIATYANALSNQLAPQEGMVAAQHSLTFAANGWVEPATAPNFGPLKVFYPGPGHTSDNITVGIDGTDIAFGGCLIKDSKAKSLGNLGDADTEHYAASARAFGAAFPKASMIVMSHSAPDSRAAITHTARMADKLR
Chain of Phospholipid hydroperoxide glutathione peroxidase GPX4 (Homo sapiens) (P36969 whole entry, looked up): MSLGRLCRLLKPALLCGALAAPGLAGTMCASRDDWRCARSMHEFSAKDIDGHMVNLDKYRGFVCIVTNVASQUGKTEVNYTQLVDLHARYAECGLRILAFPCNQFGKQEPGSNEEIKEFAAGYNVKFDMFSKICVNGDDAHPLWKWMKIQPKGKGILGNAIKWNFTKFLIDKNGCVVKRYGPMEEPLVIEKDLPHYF

NCC(O)C1CCCCCCC1 (centres undefined)
inactive: all assays above

CC(=O)[C@H]1CCC2C3CC=C4C[C@@H](OS(=O)(=O)O)CC[C@]4(C)C3CC[C@@]21C (some centres undefined)
inactive: all assays above

N#C/C(=C\c1ccc(O)c(O)c1)C(=O)NCCCNC(=O)/C(C#N)=C/c1ccc(O)c(O)c1
inactive: all assays above

[Li+]
inactive: all assays above

Nc1ccc(-c2ccc3ccccc3n2)cc1
inactive: all assays above

O=c1cc(-c2ccccc2F)[nH]c2cc3c(cc12)OCO3
inactive: all assays above

C[C@H](NC(=O)/C(C#N)=C/c1ccc(O)c(O)c1)c1ccccc1
inactive: all assays above

COc1ccc(-c2ccc(N)[n+](CCCC(=O)O)n2)cc1
inactive: all assays above
